TGFb SMAD3 inh = TGF-b pathway inhibition; HepG2 CAGA-GFP TGF-b/SMAD3 reporter, GFP fluorescence, 18 h; TGF-beta stimulated, 500 pg/mL final; Potency, µM (top dose mostly 46.1 µM), for inactives: at the top dose activity, negative = inhibition, hits mostly inhibitors; 410,000 tested, 1.2% active; also: % is scaled to controls: 0 for no effect and ±100 for the full control effect; nearly all actives have a fitted effect of over 65% in size
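Using HEPG2 CAGA-GFP reporter cells at 1000 cells/well, we pinned test compounds, stimulated with recombinant TGF-beta (500 pg/mL final) and measured total well GFP after 18 h.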
DT40 TDP1 no CPT = qHTS for Inhibitors of human tyrosyl-DNA phosphodiesterase 1 (TDP1): qHTS in cells in absence of CPT; DT40 Tdp1-/- hTDP1 cells, no CPT, ATP luminescence, 48 h; AID 686978, 2013; Potency, µM (series often up to 46.2 µM), for inactives: at the highest dose activity change, negative = growth inhibition, most hits filed as inhibitors; 420,000 tested, 15% active; also: % is scaled to controls: 0 for no effect and ±100 for the full control effect; nearly all actives have a fitted effect of over 55% in size
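Luminescent ATP content (CellTiter-Glo) served as the growth readout. Knockout chicken DT40 cells expressing human TDP1 were exposed to compounds without camptothecin for a minimum 48 hr at 37 °C.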
ATXN viability = viability counter-screen for ATXN expression inhibitors; S2 cells (HEK-293 line with an ATXN2-luciferase reporter) viability, CellTiter-Fluor protease fluorescence, 24 h; Potency, µM (series often up to 56.7 µM), hits mostly cytotoxic; 400,000 tested, 0.49% active; AID 651635; also: nearly all actives have a fitted effect of over 40% in size
HepG2 viability = HepG2 cytotoxicity, counter-screen for TGF-b inhibitors | HepG2 CAGA-GFP viability, ATP luminescence, 18 h | Potency, µM (highest dose often 46.1 µM), inactives show top-dose activity change, negative = cytotoxicity, usual class: cytotoxic | 410,000 tested, 0.76% active
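CellTiter-Glo luminescence gave cytotoxicity after 18 hours at 37 degrees C. The cells were HepG2 CAGA-GFP in 1% FBS DMEM, stimulated with 500 pg/mL TGF-beta after compound addition. %Activity was normalised to no-cell wells (complete cell-killing) and DMSO (no toxicity), and curves were fitted and classified.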
ATXN2 expr inh = ATXN2 expression inhibition; HEK-293 ATXN2-luciferase reporter, luminescence, 24 h; Potency, µM (doses to about 57 µM), inactives show at the top dose activity change, negative = inhibition, actives largely listed as inhibitors; 360,000 tested, 0.72% active; also: % is scaled to controls: 0 for no effect and ±100 for the full control effect; nearly all actives have a fitted effect of over 55% in size
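ATXN2-luciferase reporter cells (luciferase flanked by upstream and downstream ATXN2 gene portions) were treated 24 h at 37 °C with compounds at up to 57 uM. SteadyGlo luminescence gave expression; GF-AFC fluorescence gave viability.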
DT40 TDP1 CPT = growth inhibition of DT40 Tdp1-/-;hTDP1 cells with camptothecin (screen for TDP1 inhibitors); AID 686979; chicken DT40 Tdp1-/-;hTDP1 cells + 20 nM CPT, ATP luminescence, 48 h; Potency, µM (top dose mostly 46.2 µM), inactives show at the top dose activity change, negative = growth inhibition, hits mostly inhibitors; 420,000 tested, 12% active; also: % is scaled to controls: 0 for no effect and ±100 for the full control effect; nearly all actives have a fitted effect of over 55% in size
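Chicken DT40 Tdp1-/- cells complemented with human TDP1, 400 cells/well, exposed to compounds plus 20 nM camptothecin for at least 48 h at 37 C; viability read as ATP content by CellTiter-Glo luminescence.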
* hit, by the source's call; i = inactive; ? = inconclusive; . = no result shown; [ ] = dose if it differs, or a comment. In the library only some 17% were active in any assay of this set; here they are far more common. Calls follow the shape of the dose curve; as a rule, active = well fitted curve in the direction sought with a large enough effect; inconclusive = small, poorly fitted or top-dose-only effect, or another doubt; inactive = no such curve, though single readings can be large; an effect the other way counts as inactive or inconclusive. Potency is read from the fitted curve at half-maximal effect.

SMILES	TGFb SMAD3 inh	DT40 TDP1 no CPT	ATXN viability	HepG2 viability	ATXN2 expr inh	DT40 TDP1 CPT
CC(C)COc1ccc(C(=O)Nc2cccc(-c3nc4ccccc4[nH]3)c2)cc1	?	21µM*	.	-39%	.	18µM*
COc1ccccc1CNc1cc(-c2ccccc2Cl)ncn1	.	15µM*	.	.	.	16µM*
CC/C(=N\NC(=O)CNC(=O)/C=C/c1ccc(OC)cc1)c1ccccc1	-6%	-13%	i	6%	-14%	-2%
OCc1cccc[n+]1CCc1ccccc1	19%	-6%	i	30%	3%	27%
COc1ccc(/C=C2\SC(=S)N(CCCC(=O)Nc3ccc(C(=O)O)cc3)C2=O)cc1OC	-9%	-11%	i	-16%	-12%	-14%
COc1ccc(-n2c(SCc3ccccc3)nc3c([nH]c4ccccc43)c2=O)cc1	-5%	23µM*	i	-22%	-3%	?
COC(=O)COc1c(Cl)cc(C(c2c(C)[nH][nH]c2=O)c2c(C)[nH][nH]c2=O)cc1OC	-2%	-34%	i	-4%	-1%	-12%
Cc1ccc(C(=O)C2CCN(C(=S)NCC3CCCO3)CC2)cc1 (centres undefined)	-15%	10µM*	i	-19%	-8%	15µM*
C=CCC[C@H](Cc1ccc(F)cc1)C(=O)OC[C@H](Cc1c[nH]c2ccccc12)NC(=O)[C@H](CC=C)CC(=O)NCCO	?	18µM*	?	-21%	?	?
CCn1c(SCc2nc3sc(C(=O)O)c(C)c3c(=O)[nH]2)nnc1-c1ccc(Cl)cc1	-30%	11%	i	-26%	7%	-2%
CN=c1scc(-c2ccc(F)cc2)n1/N=C/c1ccc(O)c(O)c1	?	0.82µM*	?	-6%	?	1.2µM*
COC(=O)c1[nH]c2c(c1C)C(=O)CC(c1ccc(OC)cc1)C2 (centres undefined)	0%	?	i	-17%	9%	-10%
CCCn1c(N)c(N(CCOC)C(=O)c2ccc(-c3ccc(Cl)cc3)o2)c(=O)[nH]c1=O	-23%	-5%	i	-33%	-7%	-2%
C(=C\c1ccccc1)/CN1CCN(C(c2cccc3ccccc23)c2nnnn2-c2ccc3c(c2)OCCO3)CC1 (centres undefined)	-20%	8.2µM*	i	-35%	3%	13µM*
O=C(O)CCc1ccc(-c2ccccc2)n1-c1cccc(Br)c1	?	-11%	i	-11%	2%	-8%
Cc1ccccc1Cn1cnc2c(cnn2C(C)(C)C)c1=O	30%	?	i	-43%	3%	?
C=C1CC(COc2ccc3c(C)c(Cl)c(=O)oc3c2)(c2ccccc2)OC1=O (centres undefined)	?	1.6µM*	.	-99%	?	1.6µM*
COc1ccc(-c2cnc3c(NC=O)cc(-c4ccc(F)cc4)cn23)cc1OC	?	0.013µM*	?	2%	-5%	0.0058µM*
Fc1ccc(CSc2nc3ccccc3[nH]2)c2ccccc12	?	21µM*	i	-35%	12%	?
Cn1c(NCCCO)nc2c1c(=O)n(Cc1cccc(F)c1)c(=O)n2C	3%	-21%	i	6%	-7%	-12%
O=c1c2cc(F)ccc2sn1-c1ccccc1Cl	?	2.3µM*	22µM*	-57%	?	2.6µM*
OCCNc1ncnc2ccc(Br)cc12	2%	6.5µM*	i	-7%	1%	?
O=C(Nc1ccc(-c2csnn2)cc1)C1CC1	6%	?	i	-13%	9%	?
COc1ccc(C(=O)Cn2c(Br)nc3c2c(=O)n(C)c(=O)n3C)cc1OC	8%	?	i	-9%	-8%	?
CC(NC(=O)C1CCOCC1)c1nnc2n1CCN(Cc1ccc3cccnc3c1)CC2 (centres undefined)	.	-4%	i	.	.	4%
c1ccc2c(-c3nc(C4CCCCC4)no3)cc(-c3ccncc3)nc2c1	25%	23µM*	i	-2%	?	?
Cc1ccc(Cn2nnnc2CN2CCC(NC(=O)c3ccc(Br)cc3)CC2)cc1	0%	18µM*	i	-3%	-22%	?

Compound activity from PubChem BioAssay.
